{
  "source": "PubChem BioAssay AID430",
  "about": "(Sanford-Burnham Center for Chemical Genomics, 2006)",
  "note": "Hit rate of the full screen: of about 63,000 compounds, about 1,100 (1.7%) were called active. The sample as a whole holds a higher share of actives than the screen did. Potency and affinity values are given separately. Values without a mark were called inactive. Rule as the data show it: active = cytotoxicity above about 50%; inactive = the rest.",
  "data": [
    {"experiment": "HPDE-C7 pancreatic duct cell viability loss – fluorescence, HTS (AID 430);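 also: cells exposed to compound for 48 hours before viability readout; 0% = vehicle and 100% = reference cytotoxic drug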", "conditions": "HPDE-C7 pancreatic duct cells viability, at 10 µM, active compounds read high", "values": [
      {"smiles": "Cc1ccc(-c2noc(CSc3nc(N)cc(N)n3)n2)cc1", "cytotoxicity": "-1.6%"},
      {"smiles": "Cc1ccc2c(c1)N(C(=O)CSc1nncn1C)C(C)(C)c1ssc(=S)c1-2", "cytotoxicity": "14.3%"},
      {"smiles": "CCN(CC)C(=O)CSC1=C(C#N)C(c2ccco2)C(C(=O)OCCOC)=C(C)N1", "note": "(centres undefined)", "cytotoxicity": "-11%"},
      {"smiles": "Cc1cc(=O)[nH]c(SCC2COC3(CCCCC3)O2)n1", "note": "(centres undefined)", "cytotoxicity": "-12.2%"},
      {"smiles": "COc1ccccc1-c1cc(C(=O)Nc2cccnc2)no1", "cytotoxicity": "79.8% (active)"},
      {"smiles": "COc1cccc(OC)c1-c1nn2c(-c3ccccc3Cl)nnc2s1", "cytotoxicity": "19.8%"},
      {"smiles": "O=C(COc1ccc(-c2nnco2)cc1)N1CCN(S(=O)(=O)c2ccc3ccccc3c2)CC1", "cytotoxicity": "-10.1%"},
      {"smiles": "Cc1ccc(-n2nnc3c(=O)n(Cc4cccc(C)c4)cnc32)cc1", "cytotoxicity": "0.4%"},
      {"smiles": "CCC(=O)Nc1ccc(NC(=O)c2cc3ccccc3o2)cc1", "cytotoxicity": "-18.1%"},
      {"smiles": "O=C(O)c1cc(Cl)ccc1NC(=O)C1CCCO1", "note": "(centres undefined)", "cytotoxicity": "-8.9%"},
      {"smiles": "Cc1ccc(C)c(OCC(=O)Nc2ccc3c(c2)OCO3)c1", "cytotoxicity": "-6.1%"},
      {"smiles": "COc1ccccc1N1CCN(c2nc(-c3ccccc3)cc(C(F)(F)F)n2)CC1", "cytotoxicity": "10.1%"},
      {"smiles": "Nc1nc(C(=O)N2CCOCC2)nn1S(=O)(=O)c1ccc(Cl)cc1", "cytotoxicity": "2.7%"},
      {"smiles": "CCSc1nnc(NC(=O)CSc2nnc(Cc3cccn3C)n2-c2ccc(F)cc2)s1", "cytotoxicity": "65.6% (active)"},
      {"smiles": "CC1CCCCN1S(=O)(=O)c1ccc(C(=O)Nc2nnc(-c3ccccc3Cl)o2)cc1", "note": "(centres undefined)", "cytotoxicity": "57.4% (active)"},
      {"smiles": "Cc1nn(-c2ccccc2)c(OC(=O)c2cccs2)c1S(=O)(=O)c1ccccc1", "cytotoxicity": "-5.8%"},
      {"smiles": "COC(=O)CSc1nnc(-c2ccc(OC)cc2OC)o1", "cytotoxicity": "3.4%"},
      {"smiles": "O=C(CCn1c(=O)[nH]c2ccccc2c1=O)N1CCN(c2cccc(C(F)(F)F)c2)CC1", "cytotoxicity": "-11.5%"},
      {"smiles": "Clc1cc(Cl)c2nc(N3CCCCC3)sc2c1", "cytotoxicity": "-1.2%"},
      {"smiles": "Cc1nc(C)c(C(=O)C2=C(O)C(=O)N(CCN3CCOCC3)C2c2cccnc2)s1", "note": "(centres undefined)", "cytotoxicity": "-12.6%"},
      {"smiles": "O=c1oc2ccccc2n1CSc1nc2ccccc2s1", "cytotoxicity": "-4%"},
      {"smiles": "CC(C)NC(=O)Cn1c(SCC(=O)N2CCCCCC2)nc2ccccc21", "cytotoxicity": "-7.8%"},
      {"smiles": "Cc1ccc(-c2csc3nnc(SCC(=O)N4CCN(Cc5ccccc5)CC4)n23)cc1", "cytotoxicity": "4.7%"},
      {"smiles": "O=C(Nc1nnc(-c2ccccc2Cl)o1)c1cccnc1", "cytotoxicity": "39.4%"},
      {"smiles": "COc1ccc(OC)c(-c2cc(C(=O)Nc3c(C)nn(Cc4ccc(Cl)cc4)c3C)no2)c1", "cytotoxicity": "17.1%"},
      {"smiles": "N#CC1=C(N)n2c(s/c(=C\\c3ccco3)c2=O)=C(C#N)C1c1ccco1", "note": "(centres undefined)", "cytotoxicity": "12.3%"},
      {"smiles": "Cc1cc(-c2ccccc2)c(C#N)c(N)n1", "cytotoxicity": "-14.3%"},
      {"smiles": "Cc1sc(NC(=O)CSc2nnc(COc3ccccc3)n2C)c(C#N)c1C", "cytotoxicity": "4.2%"},
      {"smiles": "Cc1ccc2c(c1)-c1ccccc1S(=O)(=O)N2", "cytotoxicity": "10.1%"},
      {"smiles": "COc1ccc(CNC(=O)c2cc(-c3cccs3)on2)cc1", "cytotoxicity": "2.4%"},
      {"smiles": "CCOC(=O)C(C)Sc1nc(-c2cccs2)ccc1C#N", "note": "(centres undefined)", "cytotoxicity": "59.2% (active)"},
      {"smiles": "O=C(O)C1C2CCC(O2)C1C(=O)NCCC1=CCCCC1", "note": "(centres undefined)", "cytotoxicity": "21.4%"},
      {"smiles": "COc1ccc2c(c1)C=CC1(O2)N(CCO)c2ccccc2C1(C)C", "note": "(centres undefined)", "cytotoxicity": "32.6%"},
      {"smiles": "COc1ccc(C2=Nn3c(nnc3-c3ccccc3)SC2)cc1OC", "cytotoxicity": "3.6%"},
      {"smiles": "CC(C)CCOCC1CC2(CC(C)(c3csc(N)n3)OC2=O)C(=O)O1", "note": "(centres undefined)", "cytotoxicity": "-2.2%"},
      {"smiles": "Cc1ccc2[nH]c3c(c2c1)CCC3=O", "cytotoxicity": "-7.5%"},
      {"smiles": "CC1(C)CC(=O)C2=C(C1)Oc1ncn(CCCn3ccnc3)c(=N)c1C2c1ccccc1", "note": "(centres undefined)", "cytotoxicity": "5.8%"},
      {"smiles": "CCCn1cnc2cc(NCc3cccc(OC)c3O)ccc21", "cytotoxicity": "5.7%"},
      {"smiles": "O=C(Nc1nc2ccccc2n1CCN1CCCC1)c1ccc(Cl)cc1", "cytotoxicity": "59.6% (active)"},
      {"smiles": "CCCCNC(=O)NCC(=O)Nc1ccc(F)c(F)c1", "cytotoxicity": "-4%"},
      {"smiles": "COc1cc2c(C#N)c(N3CCOCC3)nc(N)c2c(N)n1", "cytotoxicity": "37.5%"},
      {"smiles": "Cc1ccc(C(=O)NCCn2cc(SCC(=O)Nc3nnc(C)s3)c3ccccc32)cc1", "cytotoxicity": "-2%"},
      {"smiles": "CC(C)Oc1ccccc1C1CC(=O)Nc2cc3c(cc21)OCO3", "note": "(centres undefined)", "cytotoxicity": "39.1%"},
      {"smiles": "COc1ccc(N(CC(=O)NC2CCCC2)C(=O)Cn2nnc(-c3ccc(C)cc3)n2)cc1OC", "cytotoxicity": "-4.2%"},
      {"smiles": "CN(C)/C=C1/Sc2ccccc2C1=O", "cytotoxicity": "-34.3%"},
      {"smiles": "COc1cc(OC)cc(C(=O)Nc2ccccc2N2CCOCC2)c1", "cytotoxicity": "-3.9%"},
      {"smiles": "CCN(Cc1ccccc1)S(=O)(=O)c1ccc(C(=O)Nc2nnc(C3CC3)o2)cc1", "cytotoxicity": "4.1%"},
      {"smiles": "COc1cccc(N2CCN(C3CC(=O)N(c4ccc(Cl)c(Cl)c4)C3=O)CC2)c1", "note": "(centres undefined)", "cytotoxicity": "1.1%"},
      {"smiles": "Cc1[nH]c2ccccc2c1C(=O)CN1CCCCC1CCO", "note": "(centres undefined)", "cytotoxicity": "-11.2%"},
      {"smiles": "CCOc1ccc2nc(NC(=O)CN3CCC(n4nnc5cc(F)ccc54)CC3)sc2c1", "cytotoxicity": "55.7% (active)"},
      {"smiles": "CCSC1=C(C#N)C2(CCCC2)C(C#N)=C(N)N1", "cytotoxicity": "-1.6%"},
      {"smiles": "Cc1ccc2c(c1)N(CCCC(=O)NCC1COc3ccccc3O1)C(=O)CO2", "note": "(centres undefined)", "cytotoxicity": "-5.2%"},
      {"smiles": "Cc1ccsc1C1NC(=O)c2ccccc2N1", "note": "(centres undefined)", "cytotoxicity": "-19.5%"},
      {"smiles": "[O-][n+]1onc2c1CCc1nnc(-c3ccccc3)cc1-2", "cytotoxicity": "5.5%"},
      {"smiles": "Cc1cc(C)n(-c2cccc3cccnc23)n1", "cytotoxicity": "-7%"},
      {"smiles": "COc1cc(Cl)ccc1S(=O)(=O)n1nc(C)cc1C", "cytotoxicity": "7.8%"},
      {"smiles": "C/C=C/c1ccc(OC)c(OC(C)=O)c1", "cytotoxicity": "-5.1%"},
      {"smiles": "CC(CCc1ccccc1)NC(=O)C1CCN(S(=O)(=O)N2CCCCC2)CC1", "note": "(centres undefined)", "cytotoxicity": "-21.3%"},
      {"smiles": "c1ccc(-c2nn3c(Cn4nnc5ccccc54)nnc3s2)nc1", "cytotoxicity": "-48.7%"},
      {"smiles": "Cc1cccc(N2CCN(C(=O)c3ccc(Cl)c(S(=O)(=O)NCc4ccco4)c3)CC2)c1C", "cytotoxicity": "65.8% (active)"},
      {"smiles": "CCOc1cccc(C(=O)Nc2nnc(-c3ccco3)s2)c1", "cytotoxicity": "2.3%"},
      {"smiles": "O=S(=O)(c1ccccc1)N1CCN(Cc2ccccc2C(F)(F)F)CC1", "cytotoxicity": "-2.9%"},
      {"smiles": "NC1=NC2(CCC(c3ccccc3)CC2)n2c(nc3ccccc32)N1", "note": "(centres undefined)", "cytotoxicity": "77.1% (active)"},
      {"smiles": "CCOC(=O)C1CCCN(CCCc2ccccc2)C1", "note": "(centres undefined)", "cytotoxicity": "-2.8%"},
      {"smiles": "COc1ccc(-c2n[nH]c(C)c2-c2cnn(-c3ccccc3)c2)c(O)c1", "cytotoxicity": "36.4%"},
      {"smiles": "CCOC(=O)c1cn(CC)c2ccc(S(=O)(=O)N3CC(C)CC(C)C3)cc2c1=O", "note": "(centres undefined)", "cytotoxicity": "-2%"},
      {"smiles": "CC(C)CC(=O)Nc1cccc(-c2cn3ccsc3n2)c1", "cytotoxicity": "2.6%"},
      {"smiles": "c1coc(C2Nc3cccc4cccc(c34)N2)c1", "cytotoxicity": "4.2%"},
      {"smiles": "CCCCNS(=O)(=O)c1ccc2nc(SCC(=O)Nc3sccc3C#N)[nH]c2c1", "cytotoxicity": "88.6% (active)"},
      {"smiles": "COc1ccccc1N1CCN(C(=O)c2ccc3nc(-c4ccco4)c(-c4ccco4)nc3c2)CC1", "cytotoxicity": "8.9%"},
      {"smiles": "CC12CCC(C(N)=O)(c3nc4ccccc4nc31)C2(C)C", "note": "(centres undefined)", "cytotoxicity": "-7.6%"},
      {"smiles": "CCC(CC)C(=O)Nc1cc(NC(=O)C(CC)CC)cc(C(=O)O)c1", "cytotoxicity": "-16.6%"},
      {"smiles": "NC(=O)COC(=O)c1ccc(S(=O)(=O)N2CCCCCC2)cc1", "cytotoxicity": "10.2%"},
      {"smiles": "C1CCC(c2nn3c(-c4n[nH]c5c4CCC5)nnc3s2)CC1", "cytotoxicity": "2.9%"},
      {"smiles": "OC1(c2cccc(C(F)(F)F)c2)CCN(c2ncnc3c2[nH]c2ccccc23)CC1", "cytotoxicity": "123% (active)"},
      {"smiles": "CCN1CCN(c2nc3ccccc3nc2C(C#N)C(=O)OCc2ccccc2)CC1", "note": "(centres undefined)", "cytotoxicity": "58% (active)"},
      {"smiles": "CCOc1ccccc1NC(=O)CN(c1ccc(C)cc1)S(=O)(=O)c1c(C)noc1C", "cytotoxicity": "-19.7%"},
      {"smiles": "CN1/C(=C\\C(=O)c2ccco2)C(C)(C)c2ccccc21", "cytotoxicity": "-14.9%"},
      {"smiles": "COc1ccc(N(CC(=O)Nc2cc(C)ccc2OC)S(=O)(=O)c2c(C)noc2C)cc1", "cytotoxicity": "11.2%"},
      {"smiles": "O=C(CSc1nnc(NCc2ccccc2)s1)c1ccco1", "cytotoxicity": "-4.8%"},
      {"smiles": "COc1ccccc1-c1nnc(Nc2nc3c(OC)cccc3s2)o1", "cytotoxicity": "54.9% (active)"},
      {"smiles": "CC(C)c1nnc(NC(=O)CSc2nc3ccccc3s2)s1", "cytotoxicity": "-8.4%"},
      {"smiles": "COc1ccc(CN2CCC(=O)NC2=O)cc1", "cytotoxicity": "6.7%"},
      {"smiles": "COC(=O)/C(=C1/Oc2cc(C)oc(=O)c2S1)C(F)(F)F", "cytotoxicity": "76.7% (active)"},
      {"smiles": "CC(C)CC(=O)Nc1ccc(F)c(Cl)c1", "cytotoxicity": "-0.2%"},
      {"smiles": "O=C(Nc1nc(-c2cccnc2)cs1)c1ccc(S(=O)(=O)N2CCOCC2)cc1", "cytotoxicity": "-18.5%"},
      {"smiles": "CC(=O)CCc1c(C)[nH]c2ccccc2c1=O", "cytotoxicity": "-19.6%"},
      {"smiles": "COc1cccc(-c2nc(N3CCCCC3)c3ccccc3n2)c1O", "cytotoxicity": "-7.5%"},
      {"smiles": "CCn1c(SCC(=O)N(C(C)C)C(C)C)nnc1-c1cc2ccccc2cc1O", "cytotoxicity": "-2.4%"},
      {"smiles": "CC(=Nc1ccccc1)Nc1ccccc1", "cytotoxicity": "-13.5%"},
      {"smiles": "COc1ccc(-c2nnc(NC(=O)c3ccc(S(=O)(=O)N4COCC4(C)C)cc3)o2)cc1", "cytotoxicity": "28.7%"},
      {"smiles": "CCOc1ccc2[nH]c(=O)c(CN(Cc3ccco3)C(=O)c3cccc(F)c3)cc2c1", "cytotoxicity": "78% (active)"},
      {"smiles": "O=C(Nc1cccnc1)c1ccc(Cl)c(S(=O)(=O)N2CCCCCC2)c1", "cytotoxicity": "12.4%"},
      {"smiles": "CC(=O)c1sc(NC(=O)c2ccco2)nc1-c1ccccc1", "cytotoxicity": "-1%"},
      {"smiles": "CC(=O)NC(C)C(=O)OCC(=O)c1ccc(Cl)s1", "note": "(centres undefined)", "cytotoxicity": "-1.2%"},
      {"smiles": "COc1ccc(S(=O)(=O)NCCc2csc(C)n2)cc1C", "cytotoxicity": "0.1%"},
      {"smiles": "CC(=O)Oc1c(S(=O)(=O)c2ccccc2)c(C)nn1C(C)(C)C", "cytotoxicity": "13.3%"},
      {"smiles": "COC(=O)c1nc2nc(C)cc(C(F)(F)F)n2n1", "cytotoxicity": "-8.4%"},
      {"smiles": "COc1cccc(C(=O)Nc2nnc(-c3ccc(Cl)cc3)o2)c1", "cytotoxicity": "85.7% (active)"}
    ]}
  ]
}
